Shown are actives, neighbours in structure and some others; about 4.7% of the full set was active somewhere.
HepG2 tox = kills HepG2 cells in TGF-b inhibitor counter-screen. HepG2 CAGA-GFP viability, ATP luminescence, 18 h. Potency, µM (titrated, usually from 46.1 µM), inactives show at the highest dose activity change, negative = cytotoxicity, usual class: cytotoxic. 0.76% of 410,000 active. AID 588856; also: potency is read from the fitted curve at half-maximal effect
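HepG2 CAGA-GFP cells (1000/well, DMEM with 1% FBS) received compound, then TGF-beta at 500 pg/mL final, and were incubated 18 hours at 37 degrees C. Viability was read by CellTiter-Glo luminescence. Media-only wells were set as complete cell-killing and DMSO as no toxicity.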
D3 ag = D3 dopamine receptor (human) agonism. P35462. D3R DiscoveRx beta-arrestin cells, luminescence, 90 min. max activation, %. 0.58% of 410,000 active; in the data active = max activation above about 30%; also: 0% is about no effect
Target sequence (P35462 whole entry, looked up): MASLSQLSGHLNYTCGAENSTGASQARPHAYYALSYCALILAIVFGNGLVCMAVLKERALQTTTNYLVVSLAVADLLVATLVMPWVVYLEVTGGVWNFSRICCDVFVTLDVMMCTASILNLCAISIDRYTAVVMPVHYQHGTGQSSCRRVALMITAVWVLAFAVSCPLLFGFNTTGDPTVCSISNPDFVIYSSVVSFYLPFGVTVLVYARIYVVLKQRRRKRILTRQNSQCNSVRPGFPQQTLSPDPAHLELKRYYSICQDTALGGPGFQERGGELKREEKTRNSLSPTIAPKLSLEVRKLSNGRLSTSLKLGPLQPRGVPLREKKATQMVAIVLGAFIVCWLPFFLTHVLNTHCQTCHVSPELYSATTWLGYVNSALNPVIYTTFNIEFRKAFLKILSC
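Cells at 1500/well, incubated overnight, then treated with pinned compounds (dopamine as control) for 90 min at 37 degrees C. DiscoveRx reagent added for 30 - 60 minutes at room temperature; luminescence read.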
S2 tox = viability counter-screen for ATXN expression inhibitors | Potency, µM (highest dose often 56.7 µM), hits mostly cytotoxic | S2 cells (HEK-293 line with an ATXN2-luciferase reporter) viability, CellTiter-Fluor protease fluorescence, 24 h | 0.49% of 400,000 active; also: potency is read from the fitted curve at half-maximal effect; nearly all actives have a fitted effect of over 40% in size
ATXN2 expr inh = reduces ATXN2 reporter expression in HEK-293 cells; HEK-293 ATXN2-luciferase reporter, luminescence, 24 h; 0.72% of 360,000 active; Potency, µM (doses to about 57 µM), for the others: at the highest dose activity change, negative = inhibition, most hits filed as inhibitors; also: potency is read from the fitted curve at half-maximal effect; % is scaled to controls: 0 for no effect and ±100 for the full control effect; nearly all actives have a fitted effect of over 55% in size
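ATXN2-luciferase reporter cells (luciferase flanked by upstream and downstream ATXN2 gene portions) were treated 24 h at 37 °C with compounds at up to 57 uM. SteadyGlo luminescence gave expression; GF-AFC fluorescence gave viability.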
TGFb inhibitor = inhibitors of TGF-b signaling. HepG2 CAGA-GFP TGF-b/SMAD3 reporter, GFP fluorescence, 18 h; TGF-beta stimulated, 500 pg/mL final. Potency, µM (top dose mostly 46.1 µM), inactives show top-dose activity, negative = inhibition, hits mostly inhibitors. 1.2% of 410,000 active. AID 588855; also: potency is read from the fitted curve at half-maximal effect; % is scaled to controls: 0 for no effect and ±100 for the full control effect; nearly all actives have a fitted effect of over 65% in size
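TGF-beta reporter screen: HEPG2 CAGA-GFP, 1% FBS, 500 pg/mL TGF-beta final, 18 h; per-cell GFP summed per well; curves fitted and categorized by class.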
DRD3 antagonist = D3 dopamine receptor (human) antagonism | max response, negative = inhibition, % | 2.5% of 360,000 active | AID 652054 | D3R cells, DiscoveRx beta-arrestin luminescence, antagonist mode; hits give low values; in the data active = max response below about -50%; inconclusive = no clear call, values can overlap the other calls; also: % is scaled to controls: 0 for no effect and ±100 for the full control effect
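Cells expressing the human receptor were seeded at 1500 cells/well, incubated overnight at 37 degrees C in 5% CO2, then exposed to library compounds with dopamine controls for 90 minutes at 37 degrees C before luminescent detection.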
* marks the source's active call; other numbers are inactive results; i = inactive; ? = inconclusive; . = no result given; ! = not active in a repeat; [ ] = another dose, or the depositor's remark. Unless noted, calls follow the shape of the dose curve; as a rule, active = well fitted curve in the direction sought with a large enough effect; inconclusive = small, poorly fitted or top-dose-only effect, or another doubt; inactive = no such curve, though single readings can be large; an effect the other way counts as inactive or inconclusive.

SMILES	HepG2 tox	D3 ag	S2 tox	ATXN2 expr inh	TGFb inhibitor	DRD3 antagonist
O=C(Nc1cc(S(=O)(=O)Nc2ccc(Cl)cc2)ccc1O)c1ccc(S(=O)(=O)N2CCCCCC2)cc1	-62%	-17	i	-32%	?	-50*
Cc1ccc(S(=O)(=O)N2CCC(C(=O)Nc3ccc4c(c3)COC4=O)CC2)cc1	-20%	-1	i	5%	-15%	-65*
O=S(=O)(c1ccc2ccccc2c1)N1CCCCCC1	-30%	4	i	13%	10%	5
CCOc1ccccc1OCCCCN1CCCC1	-3%	-3	i	6%	-5%	-63*
CC(C)(C)C(=O)N1CCN(c2ncccc2C(F)(F)F)CC1	-8%	-15	i	.	-4%	7
CC(C)c1ccc(N2C(=O)N(Cc3ccccc3Cl)c3ccccc3S2(=O)=O)cc1	-11%	6	?	-2%	-24%	.
Cc1ccc(S/C(=N/S(=O)(=O)c2ccc(Cl)cc2)c2ccccc2)cc1	-22%	.	.	.	6%	.
OC1CCC(Nc2ncc3nc(Nc4c(F)cc(F)cc4F)n([C@@H]4CCOC4)c3n2)CC1 (stereo partly specified)	.	.	.	-13%	.	.
CCCOc1ccc(CC(=O)NNC(=S)Nc2ccccc2)cc1Br	-22%	6	i	10%	-4%	-56*
COc1cc(/C=C2\SC(=S)N(C(Cc3ccccc3)C(=O)O)C2=O)ccc1O (stereo unspecified)	1%	-5	13µM*	.	-8%	-27
COc1ccc(C(CCNCc2ccc(N(C)C)cc2)C(C)C)cc1 (stereo unspecified)	10µM*	-4	?	.	?	14
CC(C)Oc1ccc(C(=O)NCC2Cc3cc(F)cc(-c4cnccn4)c3O2)cc1 (stereo unspecified)	.	.	i	.	.	.
COc1ccc(Cn2c(SCc3ccc(C)cc3)nc3cc(OC)c(OC)cc3c2=N)cc1Cl	5.6µM*	-8	16µM*	28µM*	?	-29
O=C(CSc1nc2ccccc2[nH]1)N1c2ccccc2Sc2ccccc21	-3%	-26	i	-5%	0%	-9
OC(COC(c1ccc(Cl)cc1)c1ccc(Cl)cc1)CN1CCc2ccccc2C1 (stereo unspecified)	11µM*	-13	.	28µM*	?	-56*
CCOC(=O)/C(=C\c1ccc(Cl)cc1)c1nc2sc(C)c(C)c2c(=O)[nH]1	8.9µM*	1	.	?	?	-63*
C=CCc1c(OC)ccc2ccc(=O)oc12	-19%	-8	i	-6%	-22%	-57*
O=C(O)c1ccc(Nc2ccc3nonc3c2[N+](=O)[O-])cc1	-2%	4	?	-15%	0%	-11
OC[C@@H]1CN(Cc2ccc(-c3ccccc3)cc2)C[C@H](n2cnc3c(NC4CCC4)ncnc32)O1	-19%	3	18µM*	?	?	25
O=[N+]([O-])c1cccc(/C=N/n2cnnc2)c1	-27%	10	i	-3%	-16%	1
COc1cc(C2CC(=O)Oc3c(C(CCN4CCN(c5ccccc5)CC4)c4ccc(N(C)C)cc4)c(OC)cc(OC)c32)cc(OC)c1OC (stereo unspecified)	-10%	-14	i	-7%	-9%	-103*
CC(C)(C)c1nc2cc(Cl)c([N+](=O)[O-])cc2o1	-20%	-3	i	-32%	7.1µM*	0
Cc1cccc2nc(CNC(=O)CN3Cc4cc(Cl)ccc4OC(C)C3)cn12 (stereo unspecified)	.	.	i	.	.	.
C/C(=N\NC(=O)C1CCCC1)c1ccc(NC(=O)C(F)(F)F)cc1	-94%	9	i	9%	11µM*	14
COc1ccc([N+](=O)[O-])cc1NC(=O)CCN1CCN(c2ccccc2OC)CC1	12%	6	i	0%	5%	-76*
SMILES	HepG2 tox	D3 ag	S2 tox	ATXN2 expr inh	TGFb inhibitor	DRD3 antagonist
C/C=C(\NNC(C)=O)c1ccc(O)cc1	-4%	.	.	.	1%	.
CC(C)OCCCN(C)C1CCN(S(=O)(=O)c2ccc(-c3cc(C(F)(F)F)no3)s2)CC1	-10%	-8	.	97%	-21%	-84*
COc1cc(OC)c2c(-c3ccccc3)cc(=O)oc2c1C(CCN1CCCC(C)C1)c1ccc(N(C)C)cc1 (stereo unspecified)	-60%	-42	20µM*	?	?	?
COCCNc1nc(Oc2ccccc2)c2sccc2n1	2%	0	i	-8%	9%	-8
COc1ccc(CNS(=O)(=O)CCNCc2ccccc2OC)cc1	-18%	-28	i	-5%	-11%	-9
COc1ccc(CNC(=O)Nc2nc(C(N)Cc3ccc(F)cc3)cs2)cc1 (stereo unspecified)	-96%	-9	?	?	?	-18
S=C(NCc1ccccc1)NC1CCSc2ccccc21 (stereo unspecified)	-28%	1	i	-16%	13µM*	-3
Nc1nc(OCc2ccccc2)c2[nH]cnc2n1	-19%	-96	i	14%	16%	-121*
C/C(=N\NC(N)=S)C1=CCC2C3CC[C@H]4CC(O)CC[C@]4(C)C3CC[C@]12C (stereo partly specified)	-37%	-6	4.5µM*	.	?	9
O=C(Nc1ccc([N+](=O)[O-])cc1Cl)c1cc(Br)ccc1O	-8%	.	.	.	?	.
CC1(C(=O)Nc2ccc3c(c2)OCO3)CCN1C(=O)Cc1cc(F)ccc1F (stereo unspecified)	-10%	-2	i	-3%	1%	-10
C=C1C=C(C)n2ncc(C(=O)Nc3ccccc3C(=O)OC)c2N1	-1%	.	.	.	-1%	.
COc1cc(CCN=Cc2cc(Cl)cc(Cl)c2O)c([N+](=O)[O-])cc1OC	4%	-22	.	6%	-2%	-50*
COc1ccc(C(CCN2CCCC2)c2c(OC)cc(OC)c3c(-c4ccccc4)cc(=O)oc23)cc1 (stereo unspecified)	-41%	-16	?	?	?	12
CCc1ccc(N2CSC3=C(C#N)C(c4cccs4)CC(=O)N3C2)cc1 (stereo unspecified)	-25%	3	i	22%	0%	-61*
O=C(NCc1cccc(Cl)c1)c1ccc(S(=O)(=O)Nc2cccc(C(F)(F)F)c2)cc1	10µM*	-24	i	-6%	?	0

From PubChem BioAssay
